About 79,000 compounds went through this panel and 15% of them were active in at least one assay; those are over-represented in the sample as a whole. The source made the active and inactive calls. Rule as the data show it: active = growth inhibition above about 70%; inactive = the rest.
Legend:
[1] = NCI Yeast Anticancer Drug Screen. Data for the rad52 strain (AID 147);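 also: 0% = growth of vehicle-treated control cultures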; conditions: S. cerevisiae rad52 mutant growth inhibition, active compounds read high
Outline: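 Read-out: growth inhibition versus vehicle-treated controls. Cells were a DNA repair-deficient yeast strain treated with compounds.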

[2] = NCI Yeast Anticancer Drug Screen. Data for the wt1 strain (AID 149);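 also: 0% = growth of vehicle-treated wt1 cultures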; conditions: S. cerevisiae wt1 strain (SPY 50644) growth inhibition, active compounds read high
Outline: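 Vehicle-normalised growth inhibition; strain wt1; compound exposure.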

[3] = NCI Yeast Anticancer Drug Screen. Data for the rad50EPP+ strain (AID 151);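 also: 0% = growth of vehicle-treated control cultures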; conditions: S. cerevisiae rad50 mutant strain, active compounds read high
Outline: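 Growth inhibition read against vehicle controls in rad50EPP+ yeast, a strain altered in DNA damage repair, after compound exposure.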

[4] = NCI Yeast Anticancer Drug Screen. Data for the mgt1 strain (AID 153); conditions: S. cerevisiae mgt1 mutant growth inhibition, active compounds read high
Outline: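 mgt1 yeast grown with test compound; read-out is growth inhibition versus vehicle-treated cultures.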

[5] = NCI Yeast Anticancer Drug Screen. Data for the rad50 strain (AID 155);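 also: 0% = growth of vehicle-only cultures of the same strain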; conditions: S. cerevisiae rad50 strain growth inhibition, active compounds read high
Outline: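 A DNA repair-deficient yeast mutant serves as the test organism; compound-induced growth inhibition is calculated against vehicle-treated cells.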

[6] = NCI Yeast Anticancer Drug Screen. Data for the mec2-1 strain (AID 157); conditions: S. cerevisiae mec2-1 strain, active compounds read high
Outline: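 Yeast mec2-1 mutant treated with compound. Readout: growth inhibition vs vehicle controls.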

[7] = NCI Yeast Anticancer Drug Screen. Data for the rad14 strain (AID 159);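 also: 0% = growth of vehicle-treated control cultures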; conditions: S. cerevisiae rad14 strain growth inhibition, active compounds read high
Outline: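 Vehicle-treated cultures served as the baseline for growth inhibition of a DNA repair-mutant yeast strain exposed to each compound.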

[8] = NCI Yeast Anticancer Drug Screen. Data for the sgs1 mgt1 strain (AID 161);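 also: 0% = growth of cultures given vehicle only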; conditions: S. cerevisiae sgs1 mgt1 strain, active compounds read high
Outline: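 Test agents were incubated with a DNA-repair-mutant yeast strain. Growth was then read and compared against vehicle-treated controls.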

[9] = NCI Yeast Anticancer Drug Screen. Data for the CLN2oe strain (AID 163);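 also: 0% = growth of vehicle-only control cultures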; conditions: S. cerevisiae CLN2oe strain, active compounds read high
Outline: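 Read-out: yeast growth inhibition, expressed relative to vehicle-only controls. The strain bears an engineered cell-cycle alteration.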

[10] = NCI Yeast Anticancer Drug Screen. Data for the cln2 rad14 strain (AID 165);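 also: 0% = growth equal to vehicle treated cultures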; conditions: S. cerevisiae cln2 rad14 strain, active compounds read high
Outline: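 cln2 rad14 yeast strain; compound exposure; growth inhibition read vs vehicle controls.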

[11] = NCI Yeast Anticancer Drug Screen. Data for the bub3 strain (AID 167); conditions: S. cerevisiae bub3 mutant strain, active compounds read high
Outline: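 Inhibition values come from growth of compound-treated mutant yeast normalised to vehicle-treated controls.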

[12] = NCI Yeast Anticancer Drug Screen. Data for the wt2 strain (AID 169);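 also: 0% = growth of vehicle-treated yeast cultures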; conditions: S. cerevisiae wt2 strain growth inhibition, active compounds read high
Outline: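 Read-out: growth inhibition versus vehicle-treated control cultures after compound exposure of the yeast strain.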

[13] = NCI Yeast Anticancer Drug Screen. Data for the mlh1 strain (AID 171);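 also: 0% = growth of vehicle-treated control cultures of the same strain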; conditions: S. cerevisiae mlh1 strain growth inhibition, active compounds read high
Outline: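 Read-out: growth inhibition versus vehicle controls. Strain: engineered yeast with a defined DNA repair or cell cycle defect, compound-treated.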

[14] = NCI Yeast Anticancer Drug Screen. Data for the sgs1 strain (AID 173);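 also: 0% = growth of vehicle-only control cultures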; conditions: S. cerevisiae sgs1 mutant, active compounds read high
Outline: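 Read-out: yeast growth inhibition relative to vehicle controls, following compound exposure of a strain with a defined DNA repair/cell cycle alteration.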

[15] = NCI Yeast Anticancer Drug Screen. Data for the mlh1 rad18 strain (AID 175); conditions: S. cerevisiae mlh1 rad18 strain growth inhibition, active compounds read high
Outline: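 Yeast w/ defined DNA-repair lesions; compound exposure; growth vs vehicle controls → % inhibition.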

[16] = NCI Yeast Anticancer Drug Screen. Data for the rad18 strain (AID 177); conditions: S. cerevisiae rad18 mutant growth inhibition, active compounds read high
Outline: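 Readout: growth inhibition vs vehicle controls. Cells: genetically altered yeast strain, DNA repair defect.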

[17] = at 5.0 µM (retest, dose inferred, filed as 0.5)
[18] = at 50.0 µM (retest, dose inferred, filed as 5.0)

Measured: growth inhibition

NC(=O)c1c([N+](=O)[O-])cc(C(F)(F)F)cc1[N+](=O)[O-]
inactive: [1]; at 1.2 µM 2% | [1]; at 3.7 µM 1% | [1]; at 11.0 µM 3% | [1]; at 33.0 µM 6% | [1]; at 100.0 µM 7% | [2]; at 1.2 µM 0% | [2]; at 3.7 µM 0% | [2]; at 11.0 µM 0% | [2]; at 33.0 µM 2% | [2]; at 100.0 µM 2% | [3]; at 1.2 µM 1% | [3]; at 3.7 µM 5% | [3]; at 11.0 µM 7% | [3]; at 33.0 µM 16% | [3]; at 100.0 µM 40% | [4]; at 1.2 µM 3% | [4]; at 3.7 µM 5% | [4]; at 11.0 µM 4% | [4]; at 33.0 µM 6% | [4]; at 100.0 µM 6% | [5]; at 1.2 µM -1% | [5]; at 3.7 µM 0% | [5]; [17] -6% | [5]; at 11.0 µM -1% | [5]; at 33.0 µM 3% | [5]; [18] -4% | [5]; at 100.0 µM 11% | [6]; at 1.2 µM 0% | [6]; at 3.7 µM 0% | [6]; [17] 18% | [6]; at 11.0 µM 0% | [6]; at 33.0 µM 3% | [6]; [18] 3% | [6]; at 100.0 µM 10% | [7]; at 1.2 µM 2% | [7]; at 3.7 µM 0% | [7]; at 11.0 µM 0% | [7]; at 33.0 µM 0% | [7]; at 100.0 µM 1% | [8]; [17] 5% | [8]; [18] 2% | [9]; at 1.2 µM 2% | [9]; at 3.7 µM -1% | [9]; at 11.0 µM -4% | [9]; at 33.0 µM -5% | [9]; at 100.0 µM -4% | [10]; [17] 8% | [10]; [18] 22% | [11]; at 1.2 µM -1% | [11]; at 3.7 µM -1% | [11]; [17] 7% | [11]; at 11.0 µM 0% | [11]; at 33.0 µM -1% | [11]; [18] 23% | [11]; at 100.0 µM 5% | [12]; at 1.2 µM 0% | [12]; at 3.7 µM 1% | [12]; at 11.0 µM 3% | [12]; at 33.0 µM 4% | [12]; at 100.0 µM 8% | [13]; at 1.2 µM -2% | [13]; at 3.7 µM 2% | [13]; at 11.0 µM 2% | [13]; at 33.0 µM 3% | [13]; at 100.0 µM 8% | [14]; at 1.2 µM 1% | [14]; at 3.7 µM 3% | [14]; at 11.0 µM 5% | [14]; at 33.0 µM 11% | [14]; at 100.0 µM 19% | [15]; [17] 55% | [15]; [18] 12% | [16]; at 1.2 µM 0% | [16]; at 3.7 µM 2% | [16]; at 11.0 µM 4% | [16]; at 33.0 µM 6% | [16]; at 100.0 µM 16%
active: [5]; at 50.0 µM 97.8% | [6]; at 50.0 µM 97.2% | [8]; at 50.0 µM 98.4% | [10]; at 50.0 µM 84.3% | [11]; at 50.0 µM 93.1% | [15]; at 50.0 µM 97.8%

Cc1c2ccnc(C(=O)NCCN(C)C)c2cc2c3cc(O)ccc3n(C)c12
active: [1]; at 33.0 µM 88% | [1]; at 100.0 µM 92% | [5]; at 33.0 µM 88% | [5]; at 50.0 µM 92.1% | [5]; at 100.0 µM 92%
inactive: [1]; at 1.2 µM 2% | [1]; at 3.7 µM 23% | [1]; at 11.0 µM 69% | [2]; at 1.2 µM 2% | [2]; at 3.7 µM 5% | [2]; at 11.0 µM 10% | [2]; at 33.0 µM 20% | [2]; at 100.0 µM 29% | [3]; at 1.2 µM -2% | [3]; at 3.7 µM 4% | [3]; at 11.0 µM 22% | [3]; at 33.0 µM 44% | [3]; at 100.0 µM 56% | [4]; at 1.2 µM 0% | [4]; at 3.7 µM 2% | [4]; at 11.0 µM 8% | [4]; at 33.0 µM 10% | [4]; at 100.0 µM 30% | [5]; at 1.2 µM 1% | [5]; at 3.7 µM 20% | [5]; [17] 11% | [5]; at 11.0 µM 67% | [5]; [18] 59% | [6]; at 1.2 µM 1% | [6]; at 3.7 µM 6%

Reference: PubChem BioAssay (NCI)
